Data from PubChem BioAssay (NCI).
This is part of a sample that, as a whole, favours compounds with a hit. Of some 83,000 tested, about 20% had one in any assay.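 48-hour exposure, single concentration, 96-well plates; percent growth endpoint where 0 means no net growth. Active: below 10.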 Values without a mark were called inactive. Activity calls are given as the source filed them.

How the values were obtained:
Assay in all cases: NCI-60 one-dose screen, 48 h (100 = growth as untreated, 0 = no growth, -100 = all killed)
Settings in all cases: 10 µM unless noted
[1] = test system: NCI-H23 lung
[2] = test system: NCI-H226 lung
[3] = test system: NCI-H322M lung
[4] = test system: HOP-62 NSCLC
[5] = test system: NCI-H460 lung
[6] = test system: HOP-92 NSCLC
[7] = test system: NCI-H522 lung
[8] = test system: A549/ATCC NSCLC
[9] = test system: 786-0 renal
[10] = test system: COLO 205 colon
[11] = test system: DU-145 prostate
[12] = test system: K-562 leukemia
[13] = test system: MALME-3M melanoma
[14] = test system: MDA-MB-231 breast
[15] = test system: RXF 393 renal
[16] = test system: SF-268 CNS
[17] = test system: SF-295 CNS
[18] = test system: SF-539 CNS
[19] = test system: UACC-257 melanoma
[20] = test system: M14 melanoma

Cc1cccc(NC(=O)CSc2nc3ccc([N+](=O)[O-])cc3[nH]2)c1
growth [1]: 69.7%
growth [2]: 71%
growth [3]: 97.2%
growth [4]: 115%
growth [5]: 84.7%
growth [6]: 21%
growth [7]: 61%
growth [8]: 82.7%
growth [9]: 84.8%
growth [10]: 90.1%
growth [11]: 85%
growth [12]: 66.5%
growth [13]: 62.2%
growth [14]: 97.3%
growth [15]: 89%
growth [16]: 87.8%
growth [17]: 62.7%
growth [18]: 87.1%
growth [19]: 70.9%
growth [20]: 79.9%

O=c1nc(Nc2nc3ccccc3s2)[nH]c(=O)c2ccccc12
growth [1]: 99.1%
growth [2]: 92.8%
growth [3]: 105%
growth [4]: 91.2%
growth [5]: 103%
growth [6]: 83.4%
growth [7]: 96.8%
growth [8]: 106%
growth [9]: 96%
growth [10]: 112%
growth [11]: 106%
growth [12]: 95.9%
growth [13]: 99.7%
growth [14]: 98.3%
growth [15]: 98.1%
growth [16]: 102%
growth [17]: 99.3%
growth [18]: 97.5%
growth [19]: 107%
growth [20]: 101%

O=C1NC(=O)c2c1c1c3ccccc3[nH]c1c1oc3cc(Br)ccc3c21
growth [1]: 76.2%
growth [2]: 58.9%
growth [3]: 75.7%
growth [4]: 65.9%
growth [5]: 36.8%
growth [6]: 87.9%
growth [7]: 50.6%
growth [8]: 84.7%
growth [9]: 81.7%
growth [10]: 72.3%
growth [11]: 90.2%
growth [12]: 55%
growth [13]: 87%
growth [14]: 80.5%
growth [15]: 88.1%
growth [16]: 76.4%
growth [17]: 52.8%
growth [18]: 96.9%
growth [19]: 96.4%
growth [20]: 65.8%

CCN(CC)CCCNCc1cc(-c2ccccc2)nc2cc(Cl)ccc12
growth [1]: 68.6%
growth [2]: 140%
growth [3]: 75.5%
growth [4]: 78.1%
growth [5]: 43.3%
growth [6]: -20.9% (active)
growth [7]: 44.2%
growth [8]: 57.4%
growth [9]: -27.6% (active)
growth [10]: 51.2%
growth [11]: 78.3%
growth [12]: -17.3% (active)
growth [13]: -66.4% (active)
growth [14]: 22.1%
growth [15]: 77.2%
growth [16]: 38.2%
growth [17]: 79.9%
growth [18]: 40.4%
growth [19]: -76.8% (active)
growth [20]: -95.3% (active)

COC1=CC(c2ccc[nH]2)=N/C1=C\c1[nH]c(C)c(CC(=O)OCc2ccccc2)c1C
growth [1]: 6.16% (active)
growth [2]: 10.5%
growth [3]: 25.9%
growth [4]: 1.96% (active)
growth [5]: 7.86% (active)
growth [6]: -16.8% (active)
growth [7]: -33.4% (active)
growth [8]: 5.03% (active)
growth [9]: -23.7% (active)
growth [10]: -4.75% (active)
growth [11]: 20.8%
growth [12]: 2.58% (active)
growth [13]: -67.9% (active)
growth [14]: -13.6% (active)
growth [15]: -26.7% (active)
growth [16]: 9.87% (active)
growth [17]: -50.1% (active)
growth [18]: -4.33% (active)
growth [19]: -25% (active)
growth [20]: -55.9% (active)

CCNC(=O)Oc1ccc(/C(=C(/C)Cc2ccc(OC)cc2)c2ccc(OCCN3CCCC3)cc2)cc1
growth [1]: 86.6%
growth [2]: 90.1%
growth [3]: 89%
growth [4]: 93%
growth [5]: 55.9%
growth [6]: 61.8%
growth [7]: 78.9%
growth [8]: 66.4%
growth [9]: 68%
growth [10]: 33.4%
growth [11]: 87.1%
growth [12]: 2.41% (active)
growth [13]: 80.6%
growth [14]: 79.8%
growth [15]: 76.3%
growth [16]: 78.2%
growth [17]: 79.3%
growth [18]: 76.8%
growth [19]: 105%
growth [20]: 2.05% (active)

O=c1ccc2nc(C(F)(F)F)nn(-c3ccccc3)c-2c1
growth [1]: 67.7%
growth [2]: 77.7%
growth [3]: 99.8%
growth [4]: 69%
growth [5]: 97.3%
growth [6]: 35.2%
growth [7]: -56% (active)
growth [8]: 93%
growth [9]: 22.2%
growth [10]: -70.7% (active)
growth [11]: 40.5%
growth [12]: -35.1% (active)
growth [13]: -41.7% (active)
growth [14]: 61%
growth [15]: -20.5% (active)
growth [16]: 77.4%
growth [17]: 91.9%
growth [18]: 92.8%
growth [19]: 35.6%
growth [20]: 62.1%

COC(=O)Cc1nc(C#N)c(N(C)C)o1
growth [1]: 95.4%
growth [2]: 96.3%
growth [3]: 97.2%
growth [4]: 96.7%
growth [5]: 101%
growth [6]: 95.9%
growth [7]: 90.3%
growth [8]: 95.8%
growth [9]: 97.6%
growth [10]: 104%
growth [11]: 112%
growth [12]: 91.1%
growth [13]: 105%
growth [14]: 100%
growth [15]: 106%
growth [16]: 94.8%
growth [17]: 100%
growth [18]: 99%
growth [19]: 95.7%
growth [20]: 103%

CCCn1c(=S)sc2c1nc(C)n1c(Nc3ccccc3)nnc21
growth [1]: 26.6%
growth [2]: 66.9%
growth [3]: 83.9%
growth [4]: 75.5%
growth [5]: 45.3%
growth [6]: 48.9%
growth [7]: 12.4%
growth [8]: 66.1%
growth [9]: 54.8%
growth [10]: 128%
growth [11]: 109%
growth [12]: 37.6%
growth [13]: 65.4%
growth [14]: 84.5%
growth [15]: 29.3%
growth [16]: 99.4%
growth [17]: 51.7%
growth [18]: 62.9%
growth [19]: 75.3%
growth [20]: 89.1%

CCOC(=O)c1c(NC(=O)CSc2n[nH]c3nc4ccccc4n23)sc(CC)c1C
growth [1]: 98.6%
growth [2]: 86.7%
growth [3]: 107%
growth [4]: 108%
growth [5]: 106%
growth [6]: 63.6%
growth [7]: 87%
growth [8]: 102%
growth [9]: 98.4%
growth [10]: 114%
growth [11]: 112%
growth [12]: 117%
growth [13]: 138%
growth [14]: 90.3%
growth [15]: 96.1%
growth [16]: 108%
growth [17]: 91%
growth [18]: 111%
growth [19]: 113%
growth [20]: 116%

COc1cc(OC)cc(C2C(C#N)=C(N)Oc3c2ccc2ccc(O)cc32)c1 (stereo not given)
growth [1]: 14.9%
growth [2]: 38.2%
growth [3]: 30.9%
growth [4]: 23.3%
growth [5]: 3.85% (active)
growth [6]: 13.4%
growth [7]: 1.5% (active)
growth [8]: 6.38% (active)
growth [9]: 12.7%
growth [10]: -42% (active)
growth [11]: 10.9%
growth [12]: 6.22% (active)
growth [13]: 39.3%
growth [14]: 10.9%
growth [15]: 24.1%
growth [16]: 15.9%
growth [17]: 22.9%
growth [18]: -9% (active)
growth [19]: 69.4%
growth [20]: 5.6% (active)

CCOC(=O)Cn1c(=O)c2c3ccccc3n(C)c2n2nnc(-c3ccccc3)c12
growth [1]: 84.8%
growth [2]: 76.9%
growth [3]: 120%
growth [4]: 106%
growth [5]: 101%
growth [6]: 41.1%
growth [7]: 86.1%
growth [8]: 159%
growth [9]: 98%
growth [10]: 116%
growth [11]: 91.8%
growth [12]: 32.8%
growth [13]: 93.5%
growth [14]: 79.7%
growth [15]: 119%
growth [16]: 91%
growth [17]: 115%
growth [18]: 91.1%
growth [19]: 109%
growth [20]: 88.1%

Cc1ccc(-c2csc(NC(=O)N3CCN(c4cc5c(cc4F)c(=O)c(C(=O)O)cn5C4CC4)CC3)n2)cc1
growth [1]: 4.84% (active)
growth [2]: 14.5%
growth [3]: 9.12% (active)
growth [4]: 12.6%
growth [5]: 19.6%
growth [6]: -12.6% (active)
growth [7]: -5.07% (active)
growth [8]: 11.1%
growth [9]: 28.9%
growth [10]: 11.9%
growth [11]: 16.3%
growth [12]: 17.1%
growth [13]: -3.8% (active)
growth [14]: 17.5%
growth [15]: 26.6%
growth [16]: 24.3%
growth [17]: 4.88% (active)
growth [18]: 26.7%
growth [19]: -4.73% (active)
growth [20]: 20%

CCOC(=O)CSc1nc2sc3c(c2c(=O)n1-c1ccc([N+](=O)[O-])cc1)CCCCC3
growth [1]: 74.5%
growth [2]: 98.8%
growth [3]: 77.2%
growth [4]: 47.7%
growth [5]: 48.1%
growth [6]: 80.3%
growth [7]: 68.8%
growth [8]: 66.1%
growth [9]: 71.3%
growth [10]: 82.8%
growth [11]: 63.5%
growth [12]: 75.2%
growth [13]: 77.7%
growth [14]: 50.4%
growth [15]: 76.8%
growth [16]: 71.2%
growth [17]: 59.3%
growth [18]: 58.3%
growth [19]: 89%
growth [20]: 75.3%

Cc1ccc(/C=C(\C#N)C(=O)Nc2ncc(Cc3cc(Cl)ccc3Cl)s2)o1
growth [1]: 67.1%
growth [2]: 90.1%
growth [3]: 47.3%
growth [4]: 41.6%
growth [5]: 30.6%
growth [6]: 77%
growth [7]: 48.6%
growth [8]: 39.8%
growth [9]: 46.9%
growth [10]: 102%
growth [11]: 60%
growth [12]: 24.6%
growth [13]: 54.3%
growth [14]: 76.4%
growth [15]: 38.3%
growth [16]: 44.2%
growth [17]: 5.34% (active)
growth [18]: 16.9%
growth [19]: 35.3%
growth [20]: 69.4%
